Results on seven molecules are retold here after PubChem BioAssay (NCI).

What all share (assay): NCI-60 one-dose screen, 48 h (100 = growth as untreated, 0 = no growth, -100 = all killed)
What all share (conditions): 10 µM unless noted

Test [1] deals with NCI-H23 lung.
Test [2] has as its system NCI-H226 lung.
For test [3], the system named is NCI-H322M lung.
The subject of test [4] is HOP-62 NSCLC.
Test [5] deals with NCI-H460 lung.
The test system of test [6] is HOP-92 NSCLC.
The test system of test [7] is NCI-H522 lung.
Test [8] relates to A549/ATCC NSCLC.
The test system of test [9] is 786-0 renal.
Test [10] has as its system COLO 205 colon.
For test [11], the system named is DU-145 prostate.
The test system of test [12] is K-562 leukemia.
Test [13] deals with MALME-3M melanoma.
Test [14] deals with MDA-MB-231 breast.
Test [15] deals with RXF 393 renal.
Test [16] has as its system SF-268 CNS.
In test [17] the test system is SF-295 CNS.
The subject of test [18] is SF-539 CNS.
Test [19] concerns UACC-257 melanoma.
For test [20], the system named is M14 melanoma.

This is part of a sample that, as a whole, favours compounds with a hit. Of some 83,000 tested, about 20% had one in any assay.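 Method: cells in 96-well plates; compound added at one concentration; 48 h incubation; percent growth measured; values under 10 scored active.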 Unmarked numbers belong to inactive results. The source made the active and inactive calls.

Take `CCOc1ccccc1NC(=O)CCC(=O)OC`: the growth was 109% in [1]; 101% in test [2]; 96.5% in test [3]; 94.8% in test [4]; 108% in test [5]; 110% in test [6]. The growth is 81.9% in test [7]; 108% in [8]; 91.1% in test [9]; 103% in [10]; 107% in test [11]; 108% in test [12]. Further, the growth in test [13] is 72.9%; in test [14], 107%; in test [15], 109%; in test [16] it was 96.9%; in test [17] it was 104%; in test [18] it was 97.4%. Moreover, the growth was 123% in test [19] and 100% in [20].

Consider `Cc1ccc(S(=O)(=O)c2nc(-c3ccccc3)oc2S(C)=O)cc1` (stereo not given), for which the growth in test [1] was 63.6%; in test [2], 62.6%; in [3] it was 79.9%; in test [4], 78.5%; in test [5], 73.1%; in test [6], -51.8% (active). The growth in [7] is -74.5% (active); in [8] it was 69.8%; in test [9], -64.5% (active); in test [10], -79.3% (active); in test [11], 47.3%; in test [12] it was -31.1% (active). The growth was -76.8% (active) in test [13]; 4.23% (active) in test [14]; -33.4% (active) in [15]; 55.9% in [16]; 84.3% in [17]; -22% (active) in test [18]. For the same molecule, the growth in test [19] was 46.5%; in [20] it was -80.6% (active).

Turning to `O=C(/C=C/c1ccc(Cl)cc1)c1ccc(Nc2ccnc3cc(Cl)ccc23)cc1`, the growth in test [1] was 71.1%; in test [2], 111%; in [3], 89.6%; in test [4], 72.2%; in [5], 133%; in test [6], 15.2%. Further, the growth is 88.3% in [7]; 62.7% in test [8]; 62.8% in test [9]; 107% in [10]; 145% in [11]; 27.8% in [12]. Further, the growth in test [13] was 79.9%; in test [14], 48.4%; in test [15] it was -41.4% (active); in test [16], 164%; in test [17], 9.54% (active); in test [18] it was 122%. For the same molecule, the values for the growth in [19] and in test [20] were 93.4% and 84.5%, respectively.

Consider `c1ccc(-c2cn3nc(-c4c[nH]c5ccccc45)sc3n2)cc1`, for which the growth in test [1] is 87.6%; in test [2], 77.3%; in [3], 71.4%; in test [4], 73.6%; in test [5], 89.2%; in [6], 75.5%. The growth is 61.2% in [7]; 82.6% in [8]; 102% in test [9]; 87.1% in test [10]; 98% in test [11]; 42.4% in [12]. Also, the growth in [13] was 62.6%; in test [14], 76.5%; in [15], 97.4%; in [16] it was 94.4%; in [17] it was 83.7%; in [18], 85.5%. The results for the growth in [19] and in test [20] were 83.2% and 71.1%, respectively.

For the molecule `C/C(=N\NC(=O)c1ccc(C(C)(C)C)cc1)c1ccc(O)cc1O`, the growth is 23.7% in test [1]; 25.6% in test [2]; 25.5% in [3]; 20.9% in test [4]; 3.99% (active) in test [5]; 59.3% in test [6]. Also, the growth was 27.5% in test [7]; 21.5% in test [8]; 15.3% in [9]; 7.24% (active) in [10]; 29.3% in test [11]; 12.9% in [12]. For the same molecule, the growth was 28.4% in test [13]; 37.4% in test [14]; -9.15% (active) in test [15]; 27.6% in test [16]; 16.2% in test [17]; 14.7% in test [18]. Moreover, the growth is 8.32% (active) in [19] and 23% in test [20].

For the molecule `CSc1nc(CC(C)C)c(C#N)c(=O)n1C`, the growth in test [1] is 66.8%; in test [2], 60.3%; in [3], 84.7%; in test [4], 79.3%; in [5] it was 83.3%; in test [6] it was 8.54% (active). The growth in test [7] is 39.2%; in test [8] it was 80.7%; in test [9], 57.9%; in [10], 43.3%; in [11], 70.7%; in test [12], 68.8%. For the same molecule, the growth is 58.4% in [13]; 47.3% in [14]; 58.7% in test [15]; 65.7% in test [16]; 73.9% in [17]; 75.9% in test [18]. Moreover, the growth in test [19] is 78.6%; in [20] it was 70.7%.

On to `COc1ccc(-c2csc(NC(=O)CSc3nc(C)cc(=O)[nH]3)n2)cc1`, for which the growth in test [1] is 91.1%; in test [2], 111%; in test [3], 106%; in test [4] it was 118%; in test [5] it was 107%; in [6] it was 95.5%. Besides, the growth in test [7] is 86.7%; in test [8] it was 104%; in [9], 102%; in test [10] it was 116%; in [11] it was 106%; in test [12], 104%. Moreover, the growth in test [13] is 110%; in test [14], 91.7%; in test [15] it was 128%; in test [16] it was 96.4%; in test [17], 99.3%; in test [18], 101%. For the same molecule, the figures for the growth in [19] and in test [20] were 101% and 107%, respectively.
